Reference: PubChem BioAssay AID1645857 (Buhrlage Lab, Dana-Farber Cancer Institute and Novartis …, 2021)
Out of some 47,000 compounds screened, about 1,400 (3%) were called active. The sample as a whole holds a higher share of actives than the screen did. Values without a mark were called inactive. Cut-off read from the data, not from the text of the source: active = inhibition above about 30%; inactive = the rest.

What follows are compounds tested against Ubiquitin carboxyl-terminal hydrolase 28 (Homo sapiens) (UniProt Q96RU2) (assay: inhibitors of human USP28 deubiquitinase (AID 1645857)). Settings: purified USP28, Ub-rhodamine cleavage fluorescence, 30 min; at 25 µM; stronger effect = higher value.
Ubiquitin carboxyl-terminal hydrolase 28 (Homo sapiens), sequence (Q96RU2 whole entry, looked up): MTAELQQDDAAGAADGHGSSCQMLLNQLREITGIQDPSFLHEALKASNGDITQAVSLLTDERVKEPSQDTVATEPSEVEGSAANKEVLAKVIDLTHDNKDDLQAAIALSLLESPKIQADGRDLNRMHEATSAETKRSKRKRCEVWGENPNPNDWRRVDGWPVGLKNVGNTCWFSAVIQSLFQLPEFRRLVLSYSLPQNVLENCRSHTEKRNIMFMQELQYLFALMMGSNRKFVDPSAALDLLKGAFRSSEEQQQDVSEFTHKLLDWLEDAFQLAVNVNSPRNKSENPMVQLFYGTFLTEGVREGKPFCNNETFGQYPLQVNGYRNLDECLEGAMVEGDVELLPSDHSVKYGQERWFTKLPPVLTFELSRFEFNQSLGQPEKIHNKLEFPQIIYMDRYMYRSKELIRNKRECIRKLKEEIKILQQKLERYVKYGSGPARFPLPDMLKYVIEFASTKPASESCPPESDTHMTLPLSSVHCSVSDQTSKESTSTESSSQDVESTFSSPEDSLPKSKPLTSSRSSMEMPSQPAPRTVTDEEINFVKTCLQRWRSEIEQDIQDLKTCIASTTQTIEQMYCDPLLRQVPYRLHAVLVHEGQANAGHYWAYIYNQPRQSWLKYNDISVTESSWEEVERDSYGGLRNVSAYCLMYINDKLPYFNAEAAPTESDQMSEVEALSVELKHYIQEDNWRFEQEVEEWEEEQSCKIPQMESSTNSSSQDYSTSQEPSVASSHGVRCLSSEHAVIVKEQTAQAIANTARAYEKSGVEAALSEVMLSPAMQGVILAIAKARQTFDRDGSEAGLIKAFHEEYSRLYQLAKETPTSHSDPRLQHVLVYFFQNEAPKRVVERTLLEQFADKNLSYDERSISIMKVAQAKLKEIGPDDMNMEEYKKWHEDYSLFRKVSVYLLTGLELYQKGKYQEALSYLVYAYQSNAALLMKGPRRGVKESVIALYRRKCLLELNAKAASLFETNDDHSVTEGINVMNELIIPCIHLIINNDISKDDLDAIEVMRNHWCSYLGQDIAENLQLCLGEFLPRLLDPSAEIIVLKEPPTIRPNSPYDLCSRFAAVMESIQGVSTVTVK

In order of falling inhibition:
1. CC(C)Cc1nc2sc3c(NCc4ccco4)ncnc3c2c2c1CCC2  21.3%
2. Cn1cc(-c2nc(C(=O)Nc3ccc(F)cc3)cs2)c2cccnc21  21.1%
3. COc1ccc(-c2nc(-c3nnn(Cc4cccc(F)c4)c3C)no2)cc1  19.7%
4. Cc1nc(-c2cccc(S(=O)(=O)NCc3ccc(Cl)cc3)c2)no1  15.5%
5. COc1ccc(Oc2nc(C)c(-c3ccccc3)cc2C#N)cc1  13.9%
6. Cc1cccc(OCc2nnc(C3(c4ccc(F)cc4)CCOCC3)o2)c1  13.2%
7. Cc1ccnc(Nc2nc(-c3ccccc3)c3cc(Cl)ccc3n2)n1  12.6%
8. COc1ccc(N(Cc2cc(=O)[nH]c3ccccc23)C(=O)c2ccc(Cl)cc2)cc1  9.24%
9. Fc1ccc(CN=C2C(c3ccc4c(c3)OCCO4)=Nc3ncnn32)cc1  9.04%
10. CN(C)c1cccc(C2CN(C(=O)c3ccc4n[nH]nc4c3)CCO2)n1 (configuration not stated)  8.99%
11. O=C(c1ccccc1F)N1CCCC1c1nccnc1-c1ncc[nH]1 (configuration not stated)  8.72%
12. O=c1[nH]oc(O)c1-c1ncc(C(F)(F)F)cc1Cl  8.59%
13. Cc1cccc(C)c1NC(=O)c1nnn(-c2ccc3noc(-c4ccccc4)c3c2)c1C  8.24%
14. COc1ccccc1N1C(=O)c2ccccc2N2C(=O)c3ccccc3C12 (configuration not stated)  6.01%
15. COc1cc(N2CC[C@@H]3[C@@H](CO[C@H]3CNC(=O)C3CC3)C2)ncn1  5.25%
16. O=C(COc1ccccc1)N1CCc2[nH]nc(-c3ccccc3)c2C1  5.14%
17. CC1(C)CC(=O)C2=C(C1)Nc1ccccc1NC2c1ccccc1O (configuration not stated)  4.62%
18. O=C(NCc1ccc2c(c1)OCO2)c1cncc(NS(=O)(=O)c2ccc3c(c2)OCCO3)c1  4.62%
19. O=C(c1ccccc1)N1CCC2(CC1)OCCCO2  4.41%
20. N#Cc1ccc(C(=O)N2CCC(c3nc(-c4ccccc4)no3)CC2)cc1  3.9%
21. Cc1cc(-c2cc(N)n(-c3ccccc3)n2)c(C)n1-c1cccc(C(F)(F)F)c1  3.89%
22. CCN1C(=O)CCc2cc(NC(=O)Cc3ccc(OC)c(Cl)c3)ccc21  2.71%
23. Cc1cc(C)n(CC2CCCCN2CC(=O)NC2(C#N)CCCC2)n1 (configuration not stated)  0.626%
24. CN1CCN(S(=O)(=O)c2cccc(C(=O)Nc3cccc(S(N)(=O)=O)c3)c2)CC1  0.55%
25. CCc1cc(=O)oc2cc(C)cc(OCC(=O)N3CCC4(O)CCCCC4C3)c12 (configuration not stated)  -0.0724%
26. CCn1cc(C(=O)OCC(=O)Nc2cc(F)ccc2F)c(=O)c2ccc(C)nc21  -0.0765%
27. COc1ccccc1CC(NC(C)=O)C(=O)NC1CCN(C(=O)c2cccc(C)c2)CC1 (configuration not stated)  -1.93%
28. COc1ccc(N(CC(=O)N2CCc3ccccc32)S(=O)(=O)c2ccccc2)cc1  -2%
29. Cc1cccc(NC(=O)c2ccc(N3CCC(C)CC3)c([N+](=O)[O-])c2)c1C  -2.68%
30. Cc1c(-c2noc(-c3cccc(N(C)C)c3)n2)nnn1Cc1cccc(F)c1  -4.14%
31. Fc1ccc(-n2cc(-c3ccccc3)c3c(NCc4ccco4)ncnc32)cc1  -4.6%
32. COc1ccccc1NC(=O)N1CCN(Cc2nc3ccccc3o2)CC1  -5.25%
33. Cc1cccc(S(=O)(=O)NCCc2cn(C)c3ncccc23)c1  -5.33%
34. Cc1ccc(C(=O)Nc2nccnc2C(=O)NCc2ccc3c(c2)OCO3)cc1  -7.28%
35. CCc1nc2ccc(C(=O)Nc3nc(-c4ccc5c(c4)CCN5C(=O)c4ccc(C)cc4)c(C)s3)cc2nc1CC  -7.6%
36. COc1ccccc1NC(=O)Nc1ccc(CCc2nc3ccccc3[nH]2)cc1  -8.19%
37. O=C(NCC(c1cccnc1)N1CCc2ccccc2C1)c1cccc(F)c1 (configuration not stated)  -8.37%
38. O=C(CC1CCCC1)N1CCCC(n2c(=O)[nH]c3cncnc32)C1 (configuration not stated)  -14.3%
39. NS(=O)(=O)c1ccc(CNc2nc(CN3CCCCC3)nc3sc4c(c23)CCC4)cc1  -16.9%
40. COCCN1C(=O)CCc2cc(NS(=O)(=O)c3cc(C)cc(C)c3)ccc21  -19.5%
41. Cc1cc(N)nc2c1c(C)nn2-c1ncc(C(F)(F)F)cc1Cl  -20.8%
42. CC(C)c1cc(N2CCN(CCc3ccccc3)CC2)n2c(nc3ccccc32)c1C#N  -23.5%
43. Cc1cccc(NC(=O)c2cnn3c2NC2=C(C(=O)CCC2)C3c2ccccc2)c1 (configuration not stated)  -27.3%
44. CCCCn1c(=O)c(CCC(=O)OCC(=O)Nc2ccc(C)c(Cl)c2)nc2ccccc21  -33.9%
45. Cc1ccc(-c2ncc(C(=O)Nc3ccccc3C)c(-c3ccncc3)n2)cc1  -83.7%
46. Cn1c(CCNC(=O)c2ccc(C(C)(C)C)cc2)nc2cccnc21  -229%

For `Cn1cc(CCNC(=O)Nc2cc(F)ccc2F)c2cccnc21`, the inhibition was 44.1% (active).
In the case of `Cn1cc(CCNC(=O)c2cc3ccccc3[nH]2)c2cccnc21`, the inhibition is reported as 63.9% (active).
With `CC(=O)c1ccc(Cc2ncc(C(F)(F)F)cc2Cl)s1` the inhibition was 61% (active).
In the case of `CCCCOc1ccc(C(=O)Nc2ccc3c(c2)CCC(=O)N3CCC)cc1`, the inhibition is reported as 84.6% (active).
For `Cc1ccc(C(=O)Nc2nc3c(s2)CCC3C(=O)NCc2ccncc2)cc1` (configuration not stated), the inhibition was 37.1% (active).
In the case of `c1coc(CNc2nc(Nc3cccc4ccccc34)nc3ccccc23)c1`, the inhibition is reported as 43.7% (active).
For `CCOc1ccccc1NC(=O)Nc1cc(-c2nc3ccccc3o2)ccc1OC`, the inhibition was 30.8% (active).
With `O=C(Nc1cccc(S(=O)(=O)N2CCCCCC2)c1)c1ccc(N2CCOCC2)c([N+](=O)[O-])c1` the inhibition was 35.6% (active).
`C=C1CCC2[C@](C)(CCC[C@]2(C)C(=O)OC)[C@H]1CCc1ccoc1/C=C/C(=O)O` (some centres not stated) was tested, and the inhibition was 48% (active).
With `C=C1CCC2[C@](C)(CCC[C@]2(C)C(=O)OC)[C@H]1CCc1ccoc1C[N+](C)(C)Cc1ccccc1` (some centres not stated) the inhibition was 50.6% (active).
`CCOc1ccccc1-c1nc(-c2nnn(Cc3ccccc3)c2C)no1` was tested, and the inhibition was 41.4% (active).
